In the library only some 5.9% were active in any assay of this set; here they are far more common.
RORg inh – inhibitors of mouse ROR gamma transcriptional activity. P51450. Drosophila S2 Gal4-RORgamma UAS-luciferase reporter, 20 h. Potency, µM (series often up to 53.6 µM), for inactives: at the highest dose activity change, negative = inhibition, most hits filed as inhibitors. 5.4% of 310,000 active. AID 2551; further: potency means the concentration at half of the fitted maximal effect; nearly all actives have a fitted effect of over 60% in size
Target sequence (P51450 whole entry, looked up, the tested form may be a part): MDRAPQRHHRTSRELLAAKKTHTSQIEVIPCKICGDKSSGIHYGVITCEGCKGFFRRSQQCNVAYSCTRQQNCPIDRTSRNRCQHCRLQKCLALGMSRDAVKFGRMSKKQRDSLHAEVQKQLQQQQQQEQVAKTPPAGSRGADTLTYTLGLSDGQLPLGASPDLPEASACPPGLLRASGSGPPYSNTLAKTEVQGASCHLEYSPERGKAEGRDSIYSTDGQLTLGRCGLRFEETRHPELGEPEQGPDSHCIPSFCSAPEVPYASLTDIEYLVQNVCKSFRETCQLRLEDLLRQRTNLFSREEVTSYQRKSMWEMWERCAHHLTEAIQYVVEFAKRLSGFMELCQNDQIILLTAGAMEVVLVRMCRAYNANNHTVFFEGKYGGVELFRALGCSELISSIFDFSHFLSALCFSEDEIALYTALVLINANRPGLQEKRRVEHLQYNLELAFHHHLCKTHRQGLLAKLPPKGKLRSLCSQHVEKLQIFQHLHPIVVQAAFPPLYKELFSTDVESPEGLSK
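Stable Schneider cell line, Gal4 DNA-binding domain fused to ROR gamma, UAS-luciferase. Cmpd 1 hr RT → CuSO4 700 uM final → 20 hr RT → luciferase reagent 10 min → luminescence.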
GALK inhibitor – inhibitors of human galactokinase; P51570; Potency, µM (series often up to 57.5 µM), inactives show top-dose activity change, negative = inhibition, most hits filed as inhibitors; AID 1868; Purified GALK, Kinase-Glo residual ATP luminescence; 0.007% of 270,000 active; further: potency means the concentration at half of the fitted maximal effect
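Human GALK (5 nM) with 35 uM ATP and 100 uM galactose in 20 mM HEPES pH 8.0, 5 mM MgCl2, 60 mM NaCl, 1 mM DTT, 0.01% BSA. After 1 h at room temperature, leftover ATP was read by Kinase-Glo Plus luminescence.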
TrxR1 inh – inhibitors of rat thioredoxin reductase 1. O89049. recombinant rTrxR1, NADPH fluorescence consumption, selenite substrate. Potency, µM (titrated, usually from 114 µM), inactives show top-dose activity change, negative = inhibition, usual class: inhibitors. 1% of 390,000 active. AID 588453; further: potency means the concentration at half of the fitted maximal effect; nearly all actives have a fitted effect of over 65% in size
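Rat TrxR1 (90 nM in the dispensed reagent) was pre-reduced with 400 uM NADPH for 5 min at room temperature, then incubated with compound for 15 min. After 400 uM selenite was added, NADPH fluorescence (Ex 340/Em 450 nm) was followed for 8 min.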
Coupling enz – inhibits coupling enzyme system, counter-screen for aldolase hits. coupling enzyme system counterscreen, AmpLite Red fluorescence. 0.67% of 290,000 active. activity change, negative = inhibition, % at 58.2 µM, hits read low; in the data active means activity change below about -30%
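Compounds tested against the coupling enzymes alone at 57.5 uM final; readout was AmpLite Red fluorescence (525/598 nm) after 20 min at RT.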
TrxR1 substrate – is turned over as a substrate by rat TrxR1; AID 588456; 0.01% of 390,000 active; Potency, µM (series often up to 114 µM), without a hit: at the highest dose activity change, negative = substrate turnover; O89049; purified TrxR1 substrate turnover, NADPH consumption readout; further: potency means the concentration at half of the fitted maximal effect; nearly all actives have a fitted effect of over 50% in size
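Rat TrxR1, dispensed at 90 nM, was prereduced with 400 uM NADPH (final) for 5 min at ~22 deg C, then incubated with compound 15 min before 400 uM selenite. A first-read NADPH fluorescence drop versus no-compound background flagged substrates.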
VP16 counter – counter-screen for ROR gamma inhibitors: Gal4-VP16 reporter; 3.5% of 310,000 active; AID 2546; Potency, µM (highest dose often 53.6 µM), inactives show at the highest dose activity, negative = inhibition, actives largely listed as inhibitors; Drosophila S2 Gal4-VP16 UAS-luciferase, luminescence, 20 h;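 further: Gal4-VP16 expression switched on by copper sulfate through the metallothionein promoter; potency means the concentration at half of the fitted maximal effect; nearly all actives have a fitted effect of over 50% in size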
* hit, by the source's call; ? = inconclusive; . = no result shown; [ ] = another dose, or the depositor's remark. Unless noted, the call rests on the fitted dose curve; in most records, active means well fitted curve in the direction sought with a large enough effect; inconclusive means small, poorly fitted or top-dose-only effect, or another doubt; inactive means no such curve, though single readings can be large; an effect the other way counts as inactive or inconclusive. On the % scale 0 is the no-effect control and ±100 the full control effect.

SMILES | RORg inh | GALK inhibitor | TrxR1 inh | Coupling enz | TrxR1 substrate | VP16 counter
CCC(=O)Nc1nc2ccccc2n1Cc1ccc(C)cc1 | 0.398µM* | -22.2% | -16.7% | 0.6 | -7.6% | 0.891µM*
CCCSc1nnc2c(n1)OC(c1cccn1C)N(C(C)=O)c1ccccc1-2 (stereo not drawn) | -10.4% | -0.4% | 16.2% | 4.0 | 4.6% | -0.3%
Cc1ccc(NC(=S)NCC(C)C)cc1 | 10µM* | -0.1% | -10.2% | 1.5 | 0.0% | 11.2µM*
Cc1cc(C(=O)Nc2sccc2C#N)c2ccccc2n1 | 19.3% | 2.6% | ? | 0.9 | 0.4% | -6.1%
Cc1n[nH]c(=S)n1-c1cccc(Cl)c1 | 11.2µM* | 1.3% | ? | 1.2 | -0.9%[11.4 µM] | ?
COc1ccccc1/C=C/C=N/NC(=O)c1cc(-c2ccco2)[nH]n1 | 11.2µM* | -2.0% | -51.7% | -0.1 | -7.7% | ?
O=C(O)CCSCC(=O)c1ccc2c(c1)OCCO2 | 2µM* | 5.5% | ? | 2.2 | 0.7% | 3.55µM*
O=C(NC(=S)Nc1cccc(Cl)c1)c1cncc(Br)c1 | . | . | 0.1%[57.1 µM] | . | 4.9%[57.1 µM] | .
O=C(/C=C/Sc1ccccc1)c1ccccc1 | ? | 0.2% | 11.2µM* | -0.5 | 7.7% | ?
Cc1cc(Cl)ccc1OCc1n[nH]c(=S)n1C1CCCCC1 | 0.794µM* | 2.1% | -20.2% | 1.1 | -10.1% | 2.51µM*
COCc1cc(O)c(O)c(O)c1-c1c(COC)cc(O)c(O)c1O | -39.8% | . | 14.1µM* | -48.9* | -9.3% | -18.5%
Cc1ccc(N=C2NC(=O)/C(=C/C=C/c3ccco3)S2)cc1 | -35.7% | 1.3% | 44.7µM* | -0.7 | -5.2% | -2.8%
COc1ccc2[nH]c3c(c2c1)CCNC3=O | 13.2% | . | 45.9%[57.1 µM] | -2.1 | 96.9%[57.1 µM] | -7.0%
FC(F)(F)c1ccc(/C=N/n2c(COc3ccccc3)n[nH]c2=S)cc1 | ? | 5.3% | -3.2% | 5.0 | -9.1% | -16.5%
CCN(CC(=O)Nc1ccc(NC(C)=O)cc1)C(=O)c1cccc(S(=O)(=O)N2CCCC2)c1 | . | . | 0.8%[57.1 µM] | . | 7.2%[57.1 µM] | .
C=CCn1c(SCC(=O)NCC2CCCO2)nc2scc(-c3ccc(OC)cc3)c2c1=O (stereo not drawn) | 0.6% | 4.5% | -11.6% | 0.0 | -15.7% | -11.4%
O=C1C=C(Nc2ccccc2O)c2ccccc2C1=O | ? | -2.2% | -5.7% | -60.4* | ? | 10µM*
CCn1cc(C(=O)N2CCN(c3ccccc3)CC2)c(=O)c2cc(S(=O)(=O)N(C)C)ccc21 | . | . | 7.8% | . | -6.9% | .
CCOC(=O)CNC1CC(=O)N(c2ccc(Br)cc2)C1=O (stereo not drawn) | . | -2.9% | 28.2µM* | -1.1 | 3.1% | .
O=C(CSc1nnc(-c2ccccc2)c(-c2ccccc2)n1)N1CCc2ccccc21 | 3.16µM* | 1.2% | 2.9% | -2.9 | -4.7% | 5.2%
Cc1c(C)c2c(OCC(=O)NCC(=O)NCC(=O)O)cc3c(c2oc1=O)CCC(C)(C)O3 | 5.7% | 10.4% | 13.5% | 0.5 | 702.4% | -2.3%
CCOc1ccc(N2C(=O)CC(SCc3nc4ccccc4[nH]3)C2=O)cc1 (stereo not drawn) | 11.2µM* | 1.4% | -43.2% | 0.9 | -13.1%[57.1 µM] | ?
Cc1nn(-c2ccccc2)c(Cl)c1CN(C(=O)CCl)c1cccc2ccccc12 | 14.1µM* | -1.9% | ? | -3.4 | -1.5% | ?
Cc1nn(-c2ccccc2)c(Cl)c1/C=N/NC(N)=O | 12.7% | 5.9% | 15.3% | -0.6 | 2.3%[57.1 µM] | 10.2%
Cc1ccc(-c2n[nH]c(=S)n2C)cc1 | ? | 3.8% | -8.9% | 0.8 | 22.0% | ?
SMILES | RORg inh | GALK inhibitor | TrxR1 inh | Coupling enz | TrxR1 substrate | VP16 counter
CCOc1ccc2c(c1)nc(SCC(=O)c1ccc(Br)s1)n2C | 14.1µM* | -3.5% | 25.1µM* | -0.8 | -6.0% | ?
COC(=O)CCC(=O)OC1(C)C(=O)C=C2C=C(C3CC3)N(Cc3ccco3)C=C2C1=O (stereo not drawn) | -2.9% | 1.2% | -34.5% | -29.3 | -1.1% | -3.7%
Cc1cc(C)n(CC2CC(=O)N(c3ccc(F)c(Cl)c3)C2=O)n1 (stereo not drawn) | 14.1µM* | -0.2% | -6.8% | 1.2 | 1.7% | 4.4%
COc1cc2nc(-c3ccc(Br)o3)oc(=O)c2cc1OC | 14.7% | 0.3% | 13.0% | -39.8* | 22.1% | -10.4%
S=c1[nH]nc(COc2ccccc2)n1/N=C/c1ccccn1 | ? | 0.8% | -26.5% | 3.3 | 0.8% | -13.6%
c1ccc(CCSc2nccn2-c2ccccc2)cc1 | 10µM* | 0.5% | -3.4% | -0.8 | -2.6% | -6.3%
O=C(CSc1nnc(-c2ccco2)c(-c2ccco2)n1)c1ccccc1 | -7.6% | -2.1% | 12.6µM* | -1.6 | -10.8% | 8.6%
COc1ccc(-n2c(-c3ccc(Br)cc3)nc(=S)c3c2CCCC3)cc1 | 7.94µM* | 0.8% | -12.2%[57.1 µM] | 10.0 | 4.8%[57.1 µM] | 10µM*
CC1CCCCN1CC(=O)Nc1ccc2c(c1)OC(F)(F)O2 (stereo not drawn) | 0.1% | 0.3% | 4.7% | -0.6 | 0.7% | 2.5%
CCOC(=O)N1CCN(C(=O)c2c[nH]c3ccc(S(=O)(=O)N(C)c4ccc(F)cc4)cc3c2=O)CC1 | -0.1% | 3.6% | 2.5% | . | 8.3% | -6.6%
O=C(/C=C/c1ccco1)N(Cc1ccc(F)cc1)C1CCS(=O)(=O)C1 (stereo not drawn) | 25.3% | 3.9% | 44.7µM* | 8.1 | -6.1% | 6.8%
Oc1cccc2cnccc12 | -2.0% | -2.5% | -21.6% | -9.0 | -12.4% | -10.9%
C=C(CCC(=O)c1ccccc1)C(=O)c1ccccc1 | 12.6µM* | -4.1% | -47.7% | 1.7 | 5.1%[57.1 µM] | 11.2µM*
Oc1c(CN2CCCCC2)cc(COCc2ccccc2)c2cccnc12 | 0.316µM* | -0.4% | -26.8% | -4.0 | 6.1% | 0.0089µM*
O=C1C(C2=C(O)c3ccccc3C2=O)=Nc2ccccc21 | -29.5% | ? | 14.1µM* | -16.0 | 35.5µM* | ?
O=C(NCC1CCCCC1)c1cc2ccccc2cc1O | 37.8% | 5.2% | 12.9% | . | -3.0% | ?
COc1cc2cc3c4c(cc(OC)c(OC)c4c2cc1OC)CCN3C | 2.82µM* | . | . | -45.1* | . | -6.1%
O=C(NC1CC1)c1ccc2nc(-c3ccco3)c(-c3ccco3)nc2c1 | . | . | 2.51µM* | . | -2.1% | .
COc1cccc(Nc2ncc3nc(-c4cc(F)cc(F)c4)c(=O)n(C4CC4)c3n2)c1 | 0.3% | . | . | -0.4 | . | -9.9%
Cc1nc2cc(N3CCN(C)CC3)c(NC(=O)Cc3ccccc3)cc2c(=O)n1Cc1ccccc1 | 7.08µM* | 2.2% | -12.6% | 1.7 | -8.4% | ?
O=C(/C=C/c1ccco1)N(Cc1cccc(F)c1)C1CCS(=O)(=O)C1 (stereo not drawn) | 6.8% | 3.9% | 35.5µM* | . | -4.0% | -0.1%
C/C(=N\NC(=O)c1cccc2ccccc12)c1ccccn1 | . | 3.8% | 17.6% | -0.6 | 1.7% | .

Source: PubChem BioAssay
